Experimental data: PubChem BioAssay (NCI)
Compounds without any hit were thinned out: in the full panel of roughly 83,000, 20% have a hit.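 Testing used 96-well plates and a 48-hour single-concentration exposure. Example: -40 means 40% of the starting cells died.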 Unmarked numbers belong to inactive results. Calls of active or inactive are those of the source.

The molecules below were run on NCI-H460 lung (assay: NCI-60 one-dose screen, 48 h (100 = growth as untreated, 0 = no growth, -100 = all killed)). Details: 10 µM unless noted.
Procedure: Growth inhibition of the NCI-H460 human Non-Small Cell Lung tumor cell line is measured as a screen for anti-cancer activity. Cells are grown in 96 well plates and exposed to the test compound for 48 hours. Compounds are tested at a single concentration, which is 10^-5 M for most compounds. The reported endpoint is percent growth (GI% or GIPRCNT), where numbers from 0 - 100% represent growth inhibition, and numbers from -100% - 0 represent cell death. For example, a value of 40 represents 60% growth inhibition. A value of 0 means no net growth occurred over the course of the experiment. A value of -40 indicates 40% of cells at the beginning of the experiment died by the end of the experiment. A value of -100 means all cells are dead at the end of the experiment.
NCI-60 Human Tumor Cell Lines Screen was performed using the standard one-dose NCI protocol, which is described in more detail at https://dtp.cancer.gov/discovery_development/nci-60/default.htm.
Compounds with GIPRCNT values below 10 were considered active. Activity score was based on GIPRCNT using the following formula: […]
Score is 0 for GIPRCNT values of 100 or above, 50 for GIPRCNT values of 0, and 100 for GIPRCNT values of -100.

Compared with `CCOC(=O)c1ccc(Nc2nc(NN)nc(-c3ccc(OC)cc3)c2C#N)cc1`, `COc1ccc(-c2ccc(SCC(=O)Nc3ccc(S(N)(=O)=O)cc3Br)nn2)cc1` is lower in growth: 109% for the first, 70.2% for the second.

Going from `C/C(=N\N=C1/C(=O)Nc2ccccc21)c1ccc2c(c1)Nc1ccccc1S2` to `O=C1NC(=O)/C(=C/c2ccccc2OCc2cc3ccccc3nc2Cl)S1`, the growth rises from 43.8% to 91.9%.

First: COc1cccc(-c2c(C#N)c(-c3ccc(Cl)cc3)nc3n[nH]c(-c4ccc(Cl)cc4)c23)c1
Second: CCOc1ccc(-c2c(C#N)c(-c3ccc(Cl)cc3)nc3n[nH]c(-c4ccc(Cl)cc4)c23)cc1OC
The growth of the first is lower: 34.3% for the first, 42.3% for the second.

Compared with `CCCSc1nc(NCCc2c[nH]c3ccccc23)c(C#N)c(-c2ccccc2)n1`, `N#Cc1c(NCc2ccccc2)n[nH]c1Nc1ccccc1` is higher in growth: 25% for the first, 44.2% for the second.

Going from `O=C(Cn1nc(-c2ccccc2)ccc1=O)N/N=C/c1ccc(N2CCOCC2)cc1` to `O=c1oc2ccccc2cc1-c1csc(N2N=C(c3ccccc3)CC2c2ccc(N3CCOCC3)cc2)n1` (stereo not given), the growth rises from 99.5% to 107%.

First: CC(=O)OC[C@@]1(C)C2CC[C@]3(C)C(CC=C4C5CC(C)(C)CC[C@]5(C(=O)Nc5cccc(C)c5)CC[C@]43C)[C@@]2(C)C[C@@H](OC(C)=O)[C@@H]1OC(C)=O (stereo not given in full)
Second: CC1(C)CC[C@]2(C(=O)O)CC[C@]3(C)C(=CCC4[C@@]5(C)C[C@@H](O)[C@@H]6OC(c7cccc(Br)c7)OC[C@@]6(C)C5CC[C@]43C)C2C1 (stereo not given in full)
The growth of the first is lower: 12.7% for the first, 20.2% for the second.

Going from `Nc1n[nH]c2cccc(C#Cc3cccc(NC(=O)c4cccc(Cl)c4)c3)c12` to `COc1cccc(/C=C/c2nc3ccccc3c(=O)n2CC(=O)Nc2ccc(Cl)cc2)c1`, the growth rises from 24.7% to 47.4%.

First: S=C(Nc1ccccc1)Nc1ccc(OCc2nc3ccccc3[nH]2)cc1
Second: O=c1onc(-c2cc3ccccc3nc2Cl)n1-c1cccc2ccccc12
The growth of the first is lower: 31.3% for the first, 51.7% for the second.

Compared with `COc1ccc(Cc2nn(CC(=O)N/N=C/c3ccc(F)cc3)c(=O)c3c(C)noc23)cc1`, `COc1ccc(-c2ccc(SCC(=O)NCCc3ccc(S(N)(=O)=O)cc3)nn2)cc1` is higher in growth: 13.3% for the first, 107% for the second.

Compared with `COc1cc(C2CC(c3cc(OC)c(OC)c(OC)c3)=NN2C(C)=O)ccc1OCc1ccccc1` (stereo not given), `COc1cc2c(c(OC)c1OC)C(=O)CC(c1cccc(NC(=O)c3cc(NC(=O)[C@H](C)N)ccc3Cl)c1)O2` (stereo not given in full) is higher in growth: 24.3% for the first, 51.4% for the second.

First: COc1ccc(-c2nc3ccc(C(=O)NN4C(=O)c5ccc([N+](=O)[O-])cc5C4=O)cc3[nH]2)cc1
Second: COc1ccc(NC(=O)Cn2c(O)c(N=Nc3ccc(S(N)(=O)=O)cc3)c3ccccc32)cc1
The growth of the first is higher: 100% for the first, 21.3% for the second.

First: O=C(O)c1cccc(-c2ccc(/C=N/NC(=O)c3[nH]c4ccc(Br)cc4c3-c3ccccc3)s2)c1
Second: CN1CCN(/C(=N\c2sc(-c3ccccc3)nc2-c2ccccc2)c2ccccc2)CC1
The growth of the first is higher: 42.9% for the first, 42.6% for the second.

Going from `CC(=O)Nc1ccc(-c2cn(-c3cccc(C(=O)Nc4ccc(N5CCN(C)CC5)cc4)c3)nn2)cn1` to `Cc1cccc(NC(=O)CN2CCN(c3ncnc4c3cnn4-c3ccccc3)CC2)c1`, the growth falls from 90.4% to 73%.

Going from `Cc1ccc(-n2c(-c3cc4ccccc4nc3Cl)noc2=O)cc1` to `O=C(COc1ccc2c(c1)CCCC(=O)N2)NCc1ccccc1`, the growth rises from 90.6% to 104%.

First: CC1(C)CC[C@]2(C(=O)O)CC[C@]3(C)C(=CCC4[C@@]5(C)C[C@@H](O)[C@@H]6OC(c7ccco7)OC[C@@]6(C)C5CC[C@]43C)C2C1 (stereo not given in full)
Second: O=C(CSc1nc2ccccc2c(=O)[nH]1)NCCN1CCCCC1
The growth of the first is lower: 19.8% for the first, 104% for the second.

Molecule `CCCCc1c(Nn2cnnn2)no[n+]1[O-]` has a growth of 36.5%.

With `Cn1cc(-c2cc3nc(-c4c[nH]c5ccc(Cl)cc45)cc(N)n3n2)c2ccccc21` the growth was -5.5% (active).
With `Cc1ccc(C(=O)C(c2c[nH]c3ccccc23)c2c[nH]c3ccccc23)cc1` the growth was -6.44% (active).
`Cn1cc(-c2cc(N)n3nc(-c4cn(C)c5ncc(Br)cc45)cc3n2)c2cc(Br)cnc21` was tested, and the growth was -65.6% (active).
For `O=C(NN1C(=O)/C(=C/C=C/c2ccc([N+](=O)[O-])o2)SC1=S)c1ccc(Cl)cc1`, the growth was -72.7% (active).
With `CN(C)c1ccnc(NCCCSC(c2ccccc2)(c2ccccc2)c2ccccc2)c1` the growth was -19.2% (active).
With `C#CCOc1ccc(/C=N/Nc2nc(-c3cc4cc(OC)ccc4oc3=O)cs2)cc1OC` the growth was 8.62% (active).
`CCN1C(=O)N(CC)C2NNC(Sc3c(C(=O)O)c4ccccc4n(C4CCCC4)c3=O)=NC21` (stereo not given) was tested, and the growth was 4.22% (active).
In the case of `COc1ccc(-c2ccnc(SCc3cc4ccccc4[nH]c3=O)n2)cc1OC`, the growth is reported as 8.25% (active).
`COc1ccc2[nH]cc(-c3cc(N)n4nc(-c5cn(C)c6ccccc56)cc4n3)c2c1` was tested, and the growth was -1.01% (active).
